Source: PubChem BioAssay (NCI)
This is part of a sample that, as a whole, favours compounds with a hit. Of some 83,000 tested, about 20% had one in any assay.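 48-hour exposure, single concentration, 96-well plates; percent growth endpoint where 0 means no net growth. Active: below 10.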 Values without a mark were called inactive. Activity calls are given as the source filed them.

System: HL-60(TB) leukemia
Assay: NCI-60 one-dose screen, 48 h (100 = growth as untreated, 0 = no growth, -100 = all killed)
Conditions: 10 µM unless noted

| Structure (SMILES) | growth |
| --- | --- |
| CC1CCN(S(=O)(=O)c2ncsc2-c2ccccc2)CC1 | 72.3% |
| Clc1nc2ccccc2nc1-c1nnc(C2CCCCC2)o1 | 66.6% |
| CCCCCCCn1cc2c(NCCc3ccccc3)ncnc2n1 | 106% |
| N#Cc1c(-c2cccs2)cc(-c2cnccn2)nc1SCC(=O)NNC(=S)Nc1ccc(F)cc1 | 122% |
| COc1ccc(-c2nc(C#N)c(N3CCC(S(=O)(=O)N4CCOCC4)CC3)o2)cc1 | 117% |
| O=c1c2ccccc2nc(COc2ccccc2)n1NS(=O)(=O)c1ccc(Cl)cc1 | 75.7% |
| COc1ccccc1NCc1cccn1Cc1ccc(F)cc1 | 104% |
| CN(C)CCNC(=O)c1ccc(-c2nc3ccc4[nH]ncc4c3c3c2COCC3)cc1 | -32.6% (active) |
| C#CCOc1ccccc1C(OC(=O)c1ccccc1)C(=O)NC(C)(C)C(C)(C)C (configuration not stated) | 95.1% |
| CC(C)N=C(N/C(N)=N/c1nc2ccccc2s1)NC(C)C | 41.7% |
| Cc1cc(C(=O)Nc2sc3c(c2C(N)=O)CCC(=O)C3)ccc1OCCN1CCCCC1 | 63.3% |
| COc1ccc2oc3c4[nH]c5ccccc5c4c4c(c3c2c1)C(=O)N(O)C4=O | 102% |
| C=C(C)[C@@H]1CC[C@]2(COCCCNCCC#N)CC[C@]3(C)[C@H](CC[C@@H]4[C@@]5(C)CC[C@H](OCCCNCCC#N)C(C)(C)[C@@H]5CC[C@]43C)[C@@H]12 | 0.0603% (active) |
| COc1cc(C(=O)C[n+]2ccc3ccccc3c2)cc(OC)c1OC | 92.7% |
| COc1ccc(OC)c(NC2=C(Cl)C(=O)C(C)=C(C)C2=O)c1 | 74% |
| NC(N)=Nc1ccc(Oc2cccc(NC(N)=Nc3ccc(Br)c(C(F)(F)F)c3)c2)cc1 | 17.6% |
| CC(=O)C1=C(C)NC(NNC(N)=S)=NC1c1ccccc1 (configuration not stated) | 148% |
| COc1ccc(C(=O)/C=C/c2ccc(OCc3ccc(Cl)cc3)c(OC)c2)cc1OC | 4.56% (active) |
| CCOC(=O)c1sc(NCC(=O)Nc2cccc([N+](=O)[O-])c2)c(C(=O)OCC)c1C | 0.979% (active) |

| Structure (SMILES) | growth |
| --- | --- |
| CC(C)(O)c1cncc(-c2ccc3ncnc(NCc4ccccc4)c3c2)c1 | 105% |
| C#C[C@]1(O)CC[C@H]2[C@@H]3CC=C4c5sc(Nc6cccc(Cl)n6)nc5CC[C@]4(C)[C@H]3CC[C@@]21C | -15.6% (active) |
| O=C(CSc1nc2sc3c(c2c(=O)n1-c1ccc(Cl)cc1)CCCC3)NNC(=O)Nc1ccc(Cl)c(C(F)(F)F)c1 | 6.38% (active) |
| CC(=O)c1ccc(Nc2nc(SC(C)C)nc(-c3ccccc3)c2C#N)cc1 | 83.8% |
| O=C(CSc1ccc(-c2nc3ccccc3[nH]2)cn1)N1CCN(c2ccccc2F)CC1 | 64.6% |
| Clc1ccc(-c2cn3cc(Cc4ccc(Cl)c(Cl)c4)sc3n2)cc1 | 80.3% |
| Cn1ccnc1C(=O)/C=C/c1ccc(CNC(=O)c2ccc(Cl)cc2)cc1 | -25.5% (active) |
| CC(C)Sc1nc(Nc2ccc(S(N)(=O)=O)cc2)c(C#N)c(-c2ccc(F)cc2)n1 | 45.4% |
| O=C1[C@H]2Cc3c([nH]c4ccccc34)[C@H](c3ccc(Cl)cc3)N2C(=O)CN1C1CCN(Cc2c(Cl)cccc2Cl)CC1 | 62.1% |
| O=C(CCCCCCN1CC(=O)N2[C@@H](c3cc(F)cc(F)c3)c3[nH]c4ccccc4c3C[C@H]2C1=O)NO | 16.2% |
| COc1ccc(/C=N/NC2=NC3C(S2)N(C)C(=O)N3C)cc1 (configuration not stated) | -28.8% (active) |
| COC(=O)C(Cc1ccccc1)NS(=O)(=O)/N=C1\NC(=O)NC1=C(Cl)Cl (configuration not stated) | 96.1% |
| CNC(=O)c1cc(N2CCc3cc(NC(=O)Nc4ccc(Cl)c(C(F)(F)F)c4)ccc32)ccn1 | 50.3% |
| COC(=O)/C=C/c1c(C2(C)NC(=O)c3ccccc3N2)c(=O)oc2ccc(Cl)cc12 (configuration not stated) | 109% |
| CC1=NC2=NN3C(=NN2C(c2ccccc2)=C1)N=NC(c1ccc(Br)cc1)=C3c1ccc(Br)cc1 | 115% |
| COc1ccc(/C=C2\SC(=Nc3cc(C)[nH]n3)NC2=O)cc1 | 87.1% |
| O=C1[C@H]2Cc3c([nH]c4ccccc34)[C@H](c3ccc(Cl)cc3)N2C(=O)CN1C1CCN(CC2CCCCC2)CC1 | 47.2% |
| O=C(NNc1nc2cc(F)c(F)cc2n2cccc12)c1ccncn1 | 0.0559% (active) |
